High-throughput results as filed in PubChem.
Shown are actives, neighbours in structure and some others; about 11% of the full set was active somewhere.
G9a block – qHTS Assay for Inhibitors of Histone Lysine Methyltransferase G9a | AID 504332, 2011 | G9a H3K9 monomethylation, AlphaScreen, 2 h | Potency, µM (titrated, usually from 102 µM), without a hit: at the highest dose activity, negative = inhibition, hits mostly inhibitors | 350,000 tested, 8.8% active | Histone-lysine N-methyltransferase EHMT2 (Homo sapiens), Q96KQ7; further: potency means the concentration at half of the fitted maximal effect; on the % scale 0 is the no-effect control and ±100 the full control effect; nearly all actives have a fitted effect of over 75% in size
Target sequence (Q96KQ7 913-1193 limits assumed): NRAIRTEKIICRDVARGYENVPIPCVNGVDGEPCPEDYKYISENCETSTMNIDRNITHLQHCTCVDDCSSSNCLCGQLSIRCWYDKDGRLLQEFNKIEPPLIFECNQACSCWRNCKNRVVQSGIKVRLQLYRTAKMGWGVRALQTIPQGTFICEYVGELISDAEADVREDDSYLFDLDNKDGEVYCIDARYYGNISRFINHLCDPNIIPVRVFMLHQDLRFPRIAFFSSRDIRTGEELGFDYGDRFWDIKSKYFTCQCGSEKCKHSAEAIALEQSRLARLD
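Using a bead-based AlphaScreen, monomethylated H3K9 product from 2 h room-temperature reactions (G9a 20 nM, peptide 500 nM, SAM 20 uM) was detected with 0.5 ug/mL rabbit anti-H3K9me1 antibody.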
BAZ2B block – qHTS Assay for Inhibitors of BAZ2B; Bromodomain adjacent to zinc finger domain protein 2B (Homo sapiens), Q9UIF8; AlphaScreen BAZ2B-H3K14Ac peptide displacement; Potency, µM (titrated, usually from 114 µM), without a hit: top-dose activity change, negative = inhibition, actives largely listed as inhibitors; 360,000 tested, 4.4% active; AID 504333, 2011; further: potency means the concentration at half of the fitted maximal effect; on the % scale 0 is the no-effect control and ±100 the full control effect; nearly all actives have a fitted effect of over 60% in size
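AlphaScreen displacement: compounds (up to 110uM) incubated 30 min at room temperature with a preformed 50 nM BAZ2B/50 nM biotinylated H3K14Ac peptide complex in PBS pH 7.4 with Tween-20. Donor and acceptor beads at 10 ug/mL final added, 20 min light-protected before reading.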
JMJD2A Tudor – qHTS Assay for Inhibitors of JMJD2A-Tudor Domain | AlphaScreen JMJD2A-Tudor / H3K4me3 peptide binding | Potency, µM (top dose mostly 114 µM), inactives show at the top dose activity change, negative = inhibition, usual class: inhibitors | 390,000 tested, 4.4% active; further: potency means the concentration at half of the fitted maximal effect; on the % scale 0 is the no-effect control and ±100 the full control effect; nearly all actives have a fitted effect of over 50% in size
PI5P4Ka inh – qHTS for Inhibitors of phosphatidylinositol 5-phosphate 4-kinase (PI5P4K); PI5P4Kalpha enzyme, ADP-Glo luminescence, 60 min; hits give low values; max response, %; 330,000 tested, 1.2% active; active means max response of -50% or lower; inconclusive means between -30% and -50%; inactive means -30% or higher; further: value at the top dose of about 77 µM; on the % scale 0 is the no-effect control and ±100 the full control effect
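Controls without substrate or without enzyme flank wells where PI5P4Kalpha converts substrate using 5 microM ATP (final). Incubation lasts 60 minutes at room temperature; ADP formed is read by ADP-Glo luminescence.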
L3MBTL1 block – qHTS Assay for the Inhibitors of L3MBTL1 | AlphaScreen L3MBTL1–H3K9me1 peptide binding | 230,000 tested, 0.66% active | AID 485360, 2010 | Potency, µM (doses to about 57.1 µM), for the others: at the top dose activity, negative = inhibition, usual class: inhibitors | Lethal(3)malignant brain tumor-like protein 1 (Homo sapiens), Q9Y468; further: potency means the concentration at half of the fitted maximal effect; on the % scale 0 is the no-effect control and ±100 the full control effect; nearly all actives have a fitted effect of over 60% in size
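L3MBTL1 (50 nM) pre-complexed 30 min with biotinylated H3(1-15)K9me1 peptide (75 nM), then compounds added for 30 min at room temperature; AlphaScreen streptavidin donor/nickel chelate acceptor beads (10 ug/mL final) read after 30 min dark incubation.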
HP1b chromo inh – HTS for Inhibitors of HP1-beta Chromodomain Interactions with Methylated Histone Tails; Chromobox protein homolog 1 (Homo sapiens), P83916; 390,000 tested, 0.56% active; AlphaScreen HP1-beta / biotin-H3K9me3 peptide binding; Potency, µM (highest dose often 114 µM), for the others: at the top dose activity change, negative = inhibition, most hits filed as inhibitors; further: potency means the concentration at half of the fitted maximal effect; nearly all actives have a fitted effect of over 70% in size
Target sequence (P83916 whole entry, looked up): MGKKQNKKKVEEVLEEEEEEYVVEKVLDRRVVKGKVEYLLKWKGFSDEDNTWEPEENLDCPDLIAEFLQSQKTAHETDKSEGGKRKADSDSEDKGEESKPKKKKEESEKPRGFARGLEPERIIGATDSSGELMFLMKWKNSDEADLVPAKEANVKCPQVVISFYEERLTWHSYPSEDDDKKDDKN
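AlphaScreen: HP1-beta (50 nM) preformed 30 min with biotin-H3(1-18)K9me3 peptide (50 nM) in PBS pH 7.4, 0.01% Tween-20. Compound added for 30 min at RT, then streptavidin donor/nickel chelate acceptor beads (10 ug/mL) for 30 min.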
Active calls of the source: *; ? = inconclusive; · = no result given; ! = not confirmed by another sample; [ ] = dose if it differs, or a comment. Unless noted, the call rests on the fitted dose curve; in most records, active means well fitted inhibition curve with a large enough effect; inconclusive means small, poorly fitted or top-dose-only effect; inactive means no such curve, though single readings can be large or run the other way.

SMILES	G9a block	BAZ2B block	JMJD2A Tudor	PI5P4Ka inh	L3MBTL1 block	HP1b chromo inh
CC(C)OC(=O)CSc1nnc(CNc2nc(-c3ccccc3)cs2)n1C	44.7µM*	?	-24.9%	0.9	-3.7%	-19.1%
COc1ccc(C(=O)NCCn2cc(SCC(=O)Nc3cccc(C)c3)c3ccccc32)cc1	-31.3%[59 µM]	50.1µM*	-15.7%	·	·	33.3%
C=CCn1c(SCC(=O)NC2CCCCC2)nc2ccccc2c1=O	8.5%[59 µM]	-23.3%	0.0%	-5.0	-0.6%	24.8%
N#CC1=C(N)n2c(s/c(=C\c3ccco3)c2=O)=C(C#N)C1c1ccco1 (stereo not drawn)	?	?	56.2µM*	-69.9*	25.1µM*	79.4µM*
CCN(CC)CCOC(=O)C1(c2ccc([N+](=O)[O-])cc2)CCCC1	12.6µM*!	4.7%	-30.3%	4.0	3.7%	12.6%
CCOc1ccc(Nc2nc(-c3cccc(Cl)c3)c3c(n2)-c2ccccc2OC3)cc1	12.6µM*	-38.5%	?	·	·	-7.5%
Cc1ccccc1C(=O)N(Cc1sccc1C)C1CCS(=O)(=O)C1 (stereo not drawn)	-23.7%[59 µM]	-4.1%	-9.4%	·	·	18.4%
Cc1cc(Cl)c(OCCCN(C)C)c(Br)c1	11.2µM*	-37.0%	8.91µM*	0.3	-13.5%	?
Cc1cccc(/C=N\NC(=O)c2csnn2)c1	8.8%[0.501 µM]	?	79.4µM*	-23.0	-27.2%	11.2%
COc1cc(CN(CCN(C)C)Cc2ccccc2)ccc1OCc1ccccc1	31.6µM*	39.8µM*	1µM*	7.4	-4.9%	?
O=C(CN1CCN(c2ccccc2F)CC1)c1c[nH]c2ccc(F)cc12	?	2.1%	-17.3%	·	·	12.8%
Cn1c2cc(B(O)O)sc2c2cnn(Cc3ccc(F)cc3F)c(=O)c21	-0.1%[12.7 µM]	-6.0%	·	·	-1.5%	·
CCC(=O)N1CCCc2cc(S(=O)(=O)N3CCC(C(=O)Nc4ccc(C#N)cc4)CC3)ccc21	24.3%[59 µM]	-4.5%	-14.8%	·	·	0.7%[57 µM]
Cc1ccc(-n2nnc(-c3nc(-c4cccs4)no3)c2N)cc1C	?	-11.2%	-26.0%	·	·	28.8%
O=[N+]([O-])c1cc(CN2CCCC2)ccc1Sc1ccc(Cl)cc1	35.5µM*	39.8µM*	35.5µM*	14.7	?	39.8µM*
Cc1ccc(C)c(NC(=O)CSc2nnc(-c3cc4occc4n3C)n2-c2ccccc2C)c1	?	?	?	·	·	0.5%
O=C1N=C(N2CCC(Cc3ccccc3)CC2)S/C1=C/c1cn[nH]c1-c1ccccc1	24.7%	-5.0%	-17.2%	·	-3.6%	8.9%
Cc1ccc(S(=O)(=O)Cn2nnnc2C(c2ccccn2)N2CCN(c3ccccc3)CC2)cc1 (stereo not drawn)	35.5µM*	?	-28.5%	·	-8.2%	-6.6%
CCc1ccccc1NC(=O)CCCn1c(=O)c2cccn2c2ccccc21	?	?	?	·	·	8.5%
CCOc1ccc(Br)cc1/C=N/O	4.5%[59 µM]	2.4%	-0.6%	·	·	15.8%
COc1ccc(-c2csc(N(CCCN(C)C)C(=O)c3ccc(Br)cc3)n2)cc1	9.0%[0.501 µM]	44.7µM*	-30.6%	-6.6	-2.9%[2.29 µM]	-13.9%
Cc1cc(=O)n(C)c(=O)n1CCCCOc1ccc([N+](=O)[O-])cc1	-0.9%	-32.5%	-9.8%[11.4 µM]	-4.6	-8.3%	20.5%
Cc1cc(O)c(/C=N/OCc2ccc(Cl)cc2Cl)c(=O)o1	20µM*	1.0%	?	-6.8	1.8%	9.6%
COC(=O)c1ccccc1NC(=O)c1ccco1	-3.1%	8.3%	-4.5%	-1.2	15.9%	22.6%
CCc1ccc2occ(CC(=O)Nc3sc4c(c3C(=O)NCCOC)CCCC4)c2c1	6.9%[59 µM]	-2.7%	-34.4%	·	·	31.1%
SMILES	G9a block	BAZ2B block	JMJD2A Tudor	PI5P4Ka inh	L3MBTL1 block	HP1b chromo inh
Cn1ncc2c(Nc3cccc(F)c3)ncnc21	7.1%[59 µM]	3.0%	-12.8%	·	·	28.5%
O=C1NC(=O)[C@@H]2C3c4ccccc4C=CN3[C@H](C(=O)c3cccs3)[C@H]12 (stereo partly drawn)	10µM*	-5.6%	·	·	-1.2%	·
Fc1ccc(-[n+]2nc(Nc3ccccc3)sc2-c2c3ccccc3cc3ccccc23)cc1	11.2µM*	5.01µM*	15.8µM*	-62.8*	?	?
COc1ccc2oc(=O)c(C(=O)NCc3ccccc3)cc2c1	32.2%	2.4%	-9.7%	-1.9	0.2%	33.8%
O=C1NC(=S)SC1=Cc1cccs1	·	·	-31.7%	-67.5*	·	?
CCN1/C(=C2/SC(=S)N(NC(C)=O)C2=O)Sc2ccccc21	·	17.3%	-4.7%	0.0	9.4%	33.6%
Cn1c(=O)c(=O)n(C)c2cc(N3CCOCC3)c(NS(=O)(=O)c3ccc(Cl)cc3)cc21	-44.9%[59 µM]	-22.2%	-15.0%	·	·	11.7%
Nc1c(O)ccc2c1C(=O)c1ccccc1C2=O	2.51µM*	25.1µM*	?	-56.9*	?	15.8µM*
N#C/C(=C\c1c(Oc2ccc(Br)cc2)nc2ccccn2c1=O)c1nc2ccccc2s1	2.82µM*	-9.6%	-33.0%	·	·	20.3%
Cc1ccc(S(=O)(=O)NNC(=O)Cc2cccn2C)cc1	?	?	2.7%	-4.0	-8.4%	39.6%
O=C1/C(=C/c2ccccc2)CCCc2ccccc21	7.9%[59 µM]	85.8%	100µM*	10.5	13.0%	116.0%
CCn1c2ccccc2c2cc(NC(=O)c3ccc(=O)oc3)ccc21	44.7µM*	?	-8.9%	-11.4	-3.0%	19.8%
Cc1ccc(-n2cc(C(=O)O)c(=O)cc2C)c(C)c1	50.1µM*	?	-12.5%	1.7	-21.7%	11.2%
O=C(CCN1CCC(c2ccccc2)C1)c1ccccc1 (stereo not drawn)	·	?	-23.7%	·	1.6%	30.6%
CC(C)N(Cc1ccccc1)S(=O)(=O)c1ccc(N2CCCCS2(=O)=O)cc1	-1.0%[12.7 µM]	-9.1%	2.0%	·	·	40.6%
Cc1ccccc1CNC(=O)c1c(C)oc2c1C1=NCCN1C=N2	19.6%[59 µM]	-5.5%	-2.0%	·	·	33.7%
Cn1c(CSCc2ccccc2)nnc1SCC(=O)Nc1nccs1	15.1%[59 µM]	5.4%	21.1%	0.1	-1.8%	29.5%
O=C(O)c1cccc(-c2ccc3c(c2)OCO3)c1	-11.5%	-9.8%	-9.6%	-2.0	·	45.6%
O=C(NN=Cc1ccc(O)cc1)c1ccccc1NS(=O)(=O)c1cccs1	·	·	-15.6%	-3.7	7.1%	18.5%
O=C(NNC(=O)c1cc(-c2ccco2)nc2ccccc12)c1ccccc1	·	-15.2%	-17.7%	-23.3	4.4%	21.7%
Cc1cc(NC(=O)c2cc(-c3cccnc3)nc3c(C)c(C)ccc23)no1	-5.6%[59 µM]	-24.1%	?	-4.4	-3.5%	11.4%
